Pf growth 48h = inhibits P. falciparum growth in the first generation, 48 h; P. falciparum luciferase growth in erythrocytes, 48 h; actives 5.9% (n = 310,000); Potency, µM (doses to about 28.7 µM), hits mostly inhibitors; active = well fitted inhibition curve with a large enough effect; inconclusive = small, poorly fitted or top-dose-only effect, or another doubt; inactive = no such curve, though single readings can be large or run the other way
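Growth was read as firefly luciferase luminescence after a 48 h, 37 C, 5% CO2 exposure of compounds to reporter-bearing P. falciparum cultures (0.1% parasitemia, 2% hematocrit final) in Albumax-supplemented RPMI 1640.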
SARS PLP yeast = blocks SARS-CoV papain-like protease in a yeast assay | S. cerevisiae expressing SARS-CoV PLpro, growth rescue | Potency, µM (series often up to 32.9 µM), most hits filed as activators | actives 0.19% (n = 330,000) | AID 485353; also: nearly all actives have a fitted effect of over 55% in size
Pf growth 96h = P. falciparum growth inhibition at 96 hour, primary screen for plastid delayed-death inhibitors; P. falciparum luciferase reporter growth, 96 h; Potency, µM (series often up to 28.7 µM), actives largely listed as inhibitors; actives 6.9% (n = 320,000); active = well fitted inhibition curve with a large enough effect; inconclusive = small, poorly fitted or top-dose-only effect, or another doubt; inactive = no such curve, though single readings can be large or run the other way
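Delayed-death screen, second-generation endpoint: infected erythrocytes, 2% hematocrit, 0.05% parasitemia final; 96 hours at 37 C, 5% CO2; luciferase detection reagent; luminescence decrease equals reduced growth.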
NS1 inh = inhibitors of influenza NS1 protein function. Potency, µM (doses to about 46.1 µM). actives 0.4% (n = 270,000); also: actives are rising curves; nearly all actives have a fitted effect of over 50% in size
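Recovery from NS1-induced slow growth read by OD600 in budding yeast switched to galactose assay medium (pH 6.0, -URA) at 1:100 dilution. Compound 23 nl per well; the matching strain lacking NS1 serves as control.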
A number is an active result; i = inactive; ? = inconclusive; nt = not tested or not shown; [ ] = remark or other dose. Most compounds without a hit are left out; they make up all but 10% or so of the library. Unless noted, calls follow the shape of the full dose curve.

SMILES	Pf growth 48h	SARS PLP yeast	Pf growth 96h	NS1 inh
Cc1onc(-c2ccccc2)c1-c1csc(N/N=C/c2ccccc2Cl)n1	i	i	i	i
CC(C)Cn1[nH]c2c3c(ccc2c1=O)C(=O)c1ccccc1C3=O	10.4µM	i	?	i
Cc1cccc(NS(=O)(=O)c2ccc(C3CCCCC3)cc2)n1	9.3µM	i	nt	i
O=S(=O)(c1ccc(F)cc1)N1CCN(CC(O)COCC2CCCO2)CC1 (stereo unspecified)	i	i	i	nt
CCN(CC)c1ccc(C2Nc3cccc4cccc(c34)N2)cc1	10µM	i	?	i
CCOc1ccc(OCc2ccc(C(=O)NCc3ccncc3)o2)cc1	i	i	i	i
CN(C)C(CNC(=O)c1ccc2nccnc2c1)c1ccco1 (stereo unspecified)	nt	i	nt	nt
Cc1ccc(N2CCN(S(=O)(=O)c3ccc(F)c(C)c3)CC2)c(C)c1	i	i	nt	i
O=S(=O)(Nc1cccc(S(=O)(=O)N2CCCC2)c1)c1cccs1	nt	i	nt	nt
Clc1ccc(N/N=C/c2cccnc2)cc1	i	i	?	i
NC(=O)CSc1nc2scc(-c3ccc(Cl)cc3)c2c(=O)n1Cc1ccccc1	11.7µM	i	8.28µM	i
Cc1cc(C)nc(NS(=O)(=O)c2ccc(NC(=O)C3(c4ccc([N+](=O)[O-])cc4)CCCC3)cc2)n1	i	i	9.3µM	i
O=C(N/N=C/c1cc(Br)cc(Br)c1O)c1ccncc1	9.3µM	i	i	nt
O=C(O)c1ccccc1CN1CCC[C@@H](C(=O)O)C1	nt	nt	nt	i
Cc1ccc(C2CC(c3cccs3)=NN2C(=O)CSC2=NCCS2)cc1 (stereo unspecified)	10.4µM	i	11.7µM	i
Cc1ccc(C)c(S(=O)(=O)N2CCN(CC(=O)NC(C)c3ccccc3)CC2)c1 (stereo unspecified)	?	i	i	nt
Cc1ccc(S(=O)(=O)CC(=O)c2cc3cccc(C)c3oc2=O)cc1	i	i	i	i
Cc1ccc(C(C)C)c(OCc2ccc(C(=O)N/N=C/c3ccc(O)cc3O)cc2)c1	2.6µM	3.2µM	?	i
COCCN(C(=O)COC(=O)Cc1cccc(OC)c1)c1c(N)n(CC(C)C)c(=O)[nH]c1=O	i	i	i	nt
O=C(NC(=S)Nc1cc(C(F)(F)F)ccc1N1CCOCC1)c1sc2ccccc2c1Cl	2.1µM	i	3.3µM	i
CCN(CC(=O)NCc1ccc(F)cc1)C(=O)c1ccc(COc2ccccc2)cc1	i	i	i	i
O=C(c1cc(-c2ccc(Cl)c(Cl)c2)on1)N1CCCCCC1	i	i	i	i
Cc1ccc2oc(=O)cc(CN3CCCCC3)c2c1	i	i	i	i
O=C1c2ccccc2NC(c2ccc([N+](=O)[O-])cc2)N1O (stereo unspecified)	?	?	i	i
COc1ccccc1Cn1nnc2c(=O)[nH]c(C3CCN(C(=O)c4ccccc4Cl)CC3)nc21	9.3µM	i	i	i
SMILES	Pf growth 48h	SARS PLP yeast	Pf growth 96h	NS1 inh
COCCNC(=O)Cn1cnc2c(cnn2-c2ccc(C)cc2)c1=O	i	i	?	i
CN1CCN(CCC(=O)N2c3ccccc3Sc3ccc(C(F)(F)F)cc32)CC1	?	i	11µM	i
Oc1cc(-c2ccccc2)c2ccccc2c1	?	i	12µM	i
Fc1ccccc1CSc1nncn1NC/C=C/c1ccccc1	?	i	i	i
CCOc1ccc(-c2c(C)sc3nc[nH]c(=O)c23)cc1	i	i	i	i
COc1ccc(-c2nc(-c3ccccc3)nc(N3CCN(C)CC3)c2C#N)cc1	?	i	13µM	i
COc1ccc(CCn2c(=S)[nH]c3ccc(N4CCOCC4)cc3c2=O)cc1OC	10µM	i	?	nt
Cc1ccc2oc(=O)cc(CN3CCN(C/C=C/c4ccccc4)CC3)c2c1	?	i	8.28µM	i
Cc1noc(C)c1COc1ccc(C(=O)NCc2ccccn2)cc1	i	i	9.28µM	i
O=C1NC(c2ccc3c(c2)OCO3)Oc2ccccc21 (stereo unspecified)	i	i	5.2µM	i
Cc1ccccc1SCC(=O)Nc1cc(S(=O)(=O)N2CCOCC2)ccc1N1CCOCC1	8.3µM	i	?	i
CC1CCN(C(=O)Cn2nnc(-c3ccccc3)n2)CC1	i	i	?	i
Cc1cnc(C(=O)N2CCCC(N3CCN(c4cccc(C(F)(F)F)c4)CC3)C2)cn1 (stereo unspecified)	?	i	?	i
COc1cc(NC2c3ccccc3C(=O)N2Cc2ccc3c(c2)OCO3)cc(OC)c1 (stereo unspecified)	i	i	i	i
COc1cccc2cc(C(=O)NC(C)c3ccccc3)c(=O)oc12 (stereo unspecified)	i	i	i	i
CCCCCCCCCn1cc(C(C)=O)c(=O)[nH]c1=O	i	i	i	i
CC1CCCC(NC(=O)Cn2cc(C(F)(F)F)cc(Cl)c2=O)C1C (stereo unspecified)	?	i	?	nt
Cc1ccc(S(=O)(=O)N2CCCOC2CNC(=O)C(=O)NCCc2c[nH]c3ccccc23)cc1 (stereo unspecified)	?	i	13µM	?
CCOC(=O)[C@@H]1[C@H]2COc3cc(OC)ccc3[C@H]2N2C(=O)N(c3cccc(Cl)c3)C(=O)[C@@]12C	10µM	i	?	i
CCCN1CCN(C(=O)CCc2nnc3ccc(N4CCN(c5cccc(OC)c5)CC4)nn23)CC1	10.4µM	i	i	i
CN(c1ccccc1C(=O)NCc1ccccc1Cl)S(=O)(=O)c1ccccc1	i	i	?	i
CCCCCCNC(=O)n1cc(F)c(=O)[nH]c1=O	4.26µM	nt	2.13µM	nt
O=c1c2cnn(-c3ccccc3Cl)c2ncn1Cc1cccnc1	?	i	13µM	i
Cc1ccccc1NC(=O)C(=Cc1ccc(C(=O)O)cc1)C(=O)Nc1ccccc1C	3.7µM	i	?	i
CCc1nnc(NC(=O)CSc2nnc(COc3ccccc3)n2-c2ccc(C)cc2)s1	i	i	i	i
SMILES	Pf growth 48h	SARS PLP yeast	Pf growth 96h	NS1 inh
Cc1sc2nc(CN3CCOCC3)nc(N3CCOCC3)c2c1C	nt	i	?	i
O=C(NCC1CCCO1)C(=O)N/N=C/c1ccccc1C(=O)O (stereo unspecified)	i	i	10µM	i
CCCC(=O)Nc1ccc(-c2csc(N/N=C\c3ccncc3)n2)cc1	8.3µM	i	?	i
CC1=CC(=NOC(=O)/C=C/c2ccccc2)C=C(C)C1=O	?	i	i	i
CO/N=C(/C(=O)N[C@@H]1C(=O)N2C(C(=O)O)=C(CSc3cnns3)CS[C@H]12)c1csc(N)n1	i	nt	i	nt
Nc1nnnn1/N=C/c1ccc(F)cc1	i[0.00184 µM]	i	i	i
CCCCn1nc(C(=O)Nc2cc(C(F)(F)F)ccc2N2CCOCC2)ccc1=O	12µM	i	?	nt
Cc1ccc(S(=O)(=O)N2CCOCC2)cc1NC(=O)CSc1nc2ccccc2c(=O)n1Cc1ccccc1	?	?	5.22µM	?
O=C(Cn1cc(C(F)(F)F)cc(Cl)c1=O)Nc1cccc(S(=O)(=O)N2CCCCC2)c1	?	i	i	nt
CC(C)(C)[C@H]1COC(=O)[C@H](NC(=O)OCC2c3ccccc3-c3ccccc32)C/C=C\C[C@@H](CC(=O)N(CCO)Cc2ccccc2)C(=O)N1	nt	i	nt	nt
CN(C)C(=O)CN1CCN(Cc2cn(C)nc2-c2ccc3c(c2)OCCO3)CC1	i	i	10.4µM	i

High-throughput results from PubChem.
